Bioassay records (PubChem BioAssay)
Mdm2-MdmX inh = human Mdm2/MdmX binding inhibition; O15151+Q00987; SaOS-2 split-luciferase Mdm2/MdmX complementation, luminescence; inhibition, % at 8 µM; 330,000 compounds, 3% hits;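 active means inhibition of at least 50% at 8 µM in the primary screen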
Target sequence (O15151 whole entry, looked up): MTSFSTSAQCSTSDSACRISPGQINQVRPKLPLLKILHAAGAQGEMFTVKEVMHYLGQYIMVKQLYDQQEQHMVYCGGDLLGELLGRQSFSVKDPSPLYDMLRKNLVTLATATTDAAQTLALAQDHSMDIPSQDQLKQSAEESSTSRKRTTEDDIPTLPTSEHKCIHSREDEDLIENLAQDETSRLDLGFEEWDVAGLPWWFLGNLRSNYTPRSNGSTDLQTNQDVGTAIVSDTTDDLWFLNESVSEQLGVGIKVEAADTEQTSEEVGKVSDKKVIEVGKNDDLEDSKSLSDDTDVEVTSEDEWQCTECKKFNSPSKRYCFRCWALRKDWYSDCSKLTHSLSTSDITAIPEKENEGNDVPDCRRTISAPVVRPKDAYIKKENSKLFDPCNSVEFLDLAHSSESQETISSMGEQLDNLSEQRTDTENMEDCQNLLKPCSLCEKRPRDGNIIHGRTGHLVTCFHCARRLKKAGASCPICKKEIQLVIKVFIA
Target sequence (Q00987 whole entry, looked up): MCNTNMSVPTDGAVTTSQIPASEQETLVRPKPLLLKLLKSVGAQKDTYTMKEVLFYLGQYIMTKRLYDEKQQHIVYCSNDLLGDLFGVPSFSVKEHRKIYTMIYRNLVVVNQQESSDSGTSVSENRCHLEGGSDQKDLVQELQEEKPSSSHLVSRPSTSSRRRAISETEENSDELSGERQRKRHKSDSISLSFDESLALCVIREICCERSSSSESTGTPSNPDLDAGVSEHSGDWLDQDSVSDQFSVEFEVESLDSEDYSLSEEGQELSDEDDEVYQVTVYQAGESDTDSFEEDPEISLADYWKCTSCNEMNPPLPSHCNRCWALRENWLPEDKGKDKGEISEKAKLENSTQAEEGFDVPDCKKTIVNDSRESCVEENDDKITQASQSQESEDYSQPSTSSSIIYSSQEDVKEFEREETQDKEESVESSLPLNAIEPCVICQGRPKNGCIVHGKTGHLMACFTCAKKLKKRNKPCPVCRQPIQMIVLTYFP
MPTP inh = blocks calcium-induced mitochondrial swelling; inhibition, % at 10 µM; isolated mouse mitochondria, Ca2+ swelling absorbance, 30 min; 360,000 compounds, 1.4% hits;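 active means inhibition of 50% or more, scaled per plate between neutral and stimulator controls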
CSC inhib = cancer stem cell inhibition | inhibition, % at 7.5 µM | 300,000 compounds, 1.1% hits | AID 2717 | cancer stem cell-like cells viability, luminescence; in the data active means inhibition above about 75%; inconclusive means no clear call, values can overlap the other calls; tested in HMLE shEcad cells
NR3A LBD binder = modulates the human NR3A ligand-binding domain; NR3A LBD differential scanning fluorimetry, Tm shift; 0% = protein alone, 100% = glycine-bound protein; Tm shift relative to glycine control, % at 25 µM; 340,000 compounds, 2.5% hits; AID 1259313;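 active means melting temperature shift of at least 10% of the positive control shift, at one fixed dose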
Beta cell apopt = beta cell apoptosis inhibition; INS-1E cytokine-induced death, ATP luminescence, 48 h; percent of positive-control rescue, neutral wells zero; protection from apoptosis, % (concentration not given with the values); 300,000 compounds, 0.8% hits;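 active means Every replicate reaches about 75%, or at least half do and their mean reaches it too, limit read from the data; inconclusive means At least half of replicates reach the limit but their mean does not; inactive means Under half of replicates reach the limit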;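 further: higher means more ATP so stronger rescue from cytokine killing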
SKKanGAS inh = blocks kanamycin growth of S. pyogenes SKKanGAS strain | BacTiter-Glo, 6 h | inhibition, % at 7.5 µM | 300,000 compounds, 1.3% hits | AID 1662;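 active means mean replicate score, as percent of positive control median, at least 50; inconclusive means mean below 50 but one replicate at or above 50; inactive means mean and every replicate below 50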;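 further: strain carries kanamycin resistance gene driven by streptokinase promoter and grows in 40 µg/ml kanamycin; loss of luminescence reflects streptokinase promoter inhibition or plain growth inhibition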
Mdm2-MdmX conf = confirmation of human Mdm2/MdmX interaction inhibitors; shares compounds with Mdm2-MdmX inh; Mdm2-MdmX binding, luminescent assay; inhibition, % at 8 µM; 10,000 compounds, 55% hits; AID 489028; in the data active means inhibition above about 40%
FLuc counter = counter-screen for Mdm2/MdmX inhibitors: full-length luciferase | shares compounds with Mdm2-MdmX inh | SaOS-2 full-length luciferase counterscreen, luminescence | inhibition, % at 8 µM | AID 504607 | 6,200 compounds, 77% hits;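 active means mean inhibition at 8 µM reaching about 37%, which flags the compound as non-specific, limit read from the data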;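 further: p53-null SaOS-2 cells with luciferase driven by a doxycycline-inducible promoter; compound on cells about two nights before reading with doxycycline added after day one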
MPTP counter = Rhodamine 123 counter-screen of mitochondrial pore hits; shares compounds with MPTP inh; inhibition, % at 10 µM; isolated mitochondria, membrane potential, Rhodamine 123 fluorescence; 5,000 compounds, 78% hits; in the data active means inhibition above about 22%
MPTP swell DR = dose response confirmation of mitochondrial permeability transition pore inhibitors. shares compounds with MPTP inh. IC50, µM. AID 651561. 780 compounds, 58% hits. isolated mitochondria swelling, absorbance; in the data active means IC50 below about 20 µM
MPTP counter DR = MPTP inhibitor counter-screen activity, dose response; shares compounds with MPTP inh; 780 compounds, 49% hits; IC50, µM; AID 651564; isolated mitochondria counterscreen, fluorescence read-out; in the data active means IC50 below about 80 µM
Large screens that a line does not name were inactive (follow-up assays come after a bar, where shown). This is a sample that favours compounds with a hit; in the whole collection about 6.9% have one here.

C=CCOC(=O)C1=C[C@@H](c2ccc(C(F)(F)F)cc2)C[C@@H](OCc2ccc(CO)cc2)O1	none
COc1ccc(S(=O)(=O)N(CC(=O)NCc2cccnc2)c2ccc(C)cc2)cc1OC	none
Cc1ccc(C2(c3ccccc3)NC(=O)N(CC(=O)N3CC(=O)Nc4ccccc43)C2=O)cc1C (centres undefined)	none (no result: CSC inhib, Beta cell apopt, SKKanGAS inh)
O=C(Nc1ccc(F)cc1)Nc1ccc(N2CCCC2)c(S(=O)(=O)Nc2ccccc2Cl)c1	Mdm2-MdmX inh 91, MPTP inh 100, NR3A LBD binder 34 | Mdm2-MdmX conf 66 | FLuc counter inactive | MPTP counter 61
Cc1cc(F)ccc1S(=O)(=O)Nc1ccccc1C(=O)Nc1ccccc1-c1nc2ccccc2[nH]1	Mdm2-MdmX inh 96, MPTP inh 72, CSC inhib 79, NR3A LBD binder 18, Beta cell apopt 116, SKKanGAS inh 58 | Mdm2-MdmX conf 92 | FLuc counter 51 | MPTP counter 69
O=C(Nc1ccccc1N1CCCCC1)c1ccc(-c2ccc(Cl)cc2)o1	none (no result: CSC inhib)
Cc1cc(Nc2ccc(Cl)cc2)nc(NCc2ccccc2)n1	Mdm2-MdmX inh 63, MPTP inh 53 | Mdm2-MdmX conf 42 | FLuc counter 75 | MPTP counter 31
COc1ccccc1CCNCc1ccc(OC)c(OCc2ccccc2)c1	none
O=C(Nc1ncc(Cc2cc(Cl)ccc2Cl)s1)c1ccc([N+](=O)[O-])cc1	Mdm2-MdmX inh 59, MPTP inh 51 | Mdm2-MdmX conf inactive | MPTP counter inactive | MPTP swell DR inactive | MPTP counter DR <2.5
Cc1cc(Nc2ccccc2)nc(NCc2ccccc2)n1	Mdm2-MdmX inh 53, MPTP inh 90, Beta cell apopt 101 | Mdm2-MdmX conf inactive | FLuc counter 59 | MPTP counter 92
Cn1c(=O)c2c(nc(NCc3ccco3)n2C/C=C/c2ccccc2)n(C)c1=O	Mdm2-MdmX inh 51, MPTP inh 89 | Mdm2-MdmX conf inactive | MPTP counter 106
CCOc1ccc(NS(=O)(=O)c2cc(NC(=O)c3cccc(C)c3)ccc2Cl)cc1	Mdm2-MdmX inh 51, MPTP inh 89 | Mdm2-MdmX conf 46 | FLuc counter 79 | MPTP counter 41
COc1ccc(Cl)cc1N(CC(=O)NC(C(C)C)C(C)C)S(C)(=O)=O	none
COc1cccc(CNCCc2c[nH]c3ccccc23)c1OCc1ccccc1	Mdm2-MdmX inh 54, MPTP inh 85 | Mdm2-MdmX conf inactive | MPTP counter 60
S=C(Nc1cc(Cl)cc(Cl)c1)NC1CCN(Cc2ccccc2)CC1	Mdm2-MdmX inh 95, MPTP inh 54, CSC inhib 75 | Mdm2-MdmX conf inactive | MPTP counter 89
Cc1cc(Nc2cccc(F)c2)nc(NCc2ccccc2)n1	Mdm2-MdmX inh 66, MPTP inh 92, Beta cell apopt 106 | Mdm2-MdmX conf inactive | MPTP counter 73
CCOC(=O)C1=C(C)N=C2c3ccccc3C(=O)C2C1c1ccc(Cl)cc1 (centres undefined)	Mdm2-MdmX inh 51, MPTP inh 66 | Mdm2-MdmX conf inactive | MPTP counter 45
CN(C)S(=O)(=O)c1ccc(NC(=O)CSc2nnc(-c3ccco3)o2)cc1	none (no result: SKKanGAS inh)
CCN1CCCC1CNC(=O)c1cc2c(-c3ccc(Cl)cc3)nn(C)c2s1 (centres undefined)	Mdm2-MdmX inh 65, MPTP inh 83 (no result: Beta cell apopt) | Mdm2-MdmX conf inactive | MPTP counter inactive | MPTP swell DR 11 | MPTP counter DR inactive
COc1cc2ccccc2cc1C(=O)N(CCN(C)C)c1nc2c(OC)ccc(OC)c2s1	Mdm2-MdmX inh 61, MPTP inh 67 | Mdm2-MdmX conf inactive | FLuc counter 66 | MPTP counter inactive | MPTP swell DR inactive | MPTP counter DR 52
O=C(Nc1ccc(Cl)c(Cl)c1)Nc1ccc(N2CCCC2)c(S(=O)(=O)Nc2ccccc2Cl)c1	Mdm2-MdmX inh 93, MPTP inh 100, NR3A LBD binder 30 | Mdm2-MdmX conf 95 | FLuc counter inactive | MPTP counter 49
COc1ccc(C2(C(=O)NCCc3ccccc3)CCCC2)cc1OC	none (no result: Beta cell apopt)
Cc1ccc(C(=O)N2CCN(c3ccc(NC(=O)c4ccc5c(c4)OCCO5)cc3)CC2)cc1	none
Cc1cnc(C)c(Nc2nc(C(N)Cc3ccc(C(F)(F)F)cc3)cs2)n1 (centres undefined)	none (no result: Mdm2-MdmX inh, CSC inhib, NR3A LBD binder, Beta cell apopt, SKKanGAS inh)
CCCc1nnc(NC(=O)CN2CCOCC2)s1	none
COc1ccc(NC(=O)Nc2ccc3c(c2)C(=O)N([C@H](C)CO)C[C@H](C)[C@@H](CN(C)C(=O)Nc2ccc(OC)cc2)O3)cc1	none (no result: CSC inhib, SKKanGAS inh)
Nc1ccccc1C#Cc1ccccc1	none
COc1ccc(Cn2nnc3c(=O)[nH]c(C4CCN(S(=O)(=O)c5ccc(C)cc5)CC4)nc32)cc1	none
CCNc1nc(NCC)nc(N/N=C/c2ccc(N(C)C)cc2)n1	none
COc1ccc(-c2cc(=O)oc3cc(OC(C)C(=O)NC4CC4)ccc23)cc1 (centres undefined)	none
O=C(Nc1sc2c(c1C(=O)O)CCCC2)c1ccc(Cl)cc1	none
O=[N+]([O-])c1ccc(/C=N/NC2=NS(=O)(=O)c3ccccc32)cc1	none
CN(C)CCOc1ccc(-c2c(-c3ccccc3)sc3ccccc23)cc1	Mdm2-MdmX inh 100, MPTP inh 104, CSC inhib 142, Beta cell apopt 83 (no result: SKKanGAS inh) | Mdm2-MdmX conf inactive | MPTP counter inactive
COC(=O)c1ccc2c(c1)C(C)(C)C(/C=C/c1ccccc1O)=[N+]2C	Mdm2-MdmX inh 71, MPTP inh 75, CSC inhib 78 | Mdm2-MdmX conf 100 | FLuc counter 52 | MPTP counter inactive
OC(c1cc(C(F)(F)F)nc2c(C(F)(F)F)cccc12)C1CCCCN1 (centres undefined)	Mdm2-MdmX inh 100, MPTP inh 92 (no result: SKKanGAS inh) | Mdm2-MdmX conf 89 | FLuc counter inactive | MPTP counter inactive
COC(=O)c1cc(NC(=S)NC(=O)c2ccccc2)ccc1N1CCOCC1	none
CN1CCN(C(=O)c2ccc3c(c2)N(C)C(=O)/C(=C/c2cccc(Cl)c2)S3)CC1	none
O=C(/C(N=Nc1cccc([N+](=O)[O-])c1)=C(/O)c1ccc(Br)cc1)C(F)(F)F	Mdm2-MdmX inh 96, MPTP inh 78, CSC inhib 99, Beta cell apopt 105, SKKanGAS inh 84 (no result: NR3A LBD binder) | Mdm2-MdmX conf 88 | FLuc counter inactive | MPTP counter 62
COc1ccc(-c2nnc(CSc3nnc(-c4ccncc4)n3C3CCCCC3)o2)cc1OC	none
